# Active and inactive are the calls of the source. Rule for the calls: active = hit-call score of the fitted dose curve at least 0.9, where 1 is the maximum; inactive = score below 0.9.
# Read-out: Pro-epidermal growth factor (Homo sapiens) (UniProt P01133)
# Test: LTEA_HepaRG_EGF: Life Technologies and Expression Analysis (LTEA) Assay for Epidermal growth factor (EGF) using HepaRG (AID 2283489)
# Settings: mRNA level, 48 h; actives raise or lower the signal
# Protocol: LTEA_HepaRG is a cell based, multiplexed-readout assay that uses HepaRG, a human liver cell line, with measurements taken at 48 hours after chemical dosing on a 96-well plate.LTEA_HepaRG_EGF is one of 102 assay component(s) measured in the LTEA HepaRG cell culture assay. It is a marker of Cell proliferation, survival, death.Data from the assay component LTEA_HepaRG_EGF was analyzed into 1 endpoint. This assay endpoint, LTEA_HepaRG_EGF, was analyzed with bidirectional fitting relative to DMSO as the negative control and baseline of activity. Using a type of inducible reporter, measures of mRNA induction for gain or loss-of-signal activity can be used to understand regulation of transcription factor activity. To generalize the intended target to other relatable targets, this assay endpoint is annotated to the growth factor intended target family, where the subfamily is EGF-like domain.
# A total of 1060 chemcials from the ToxCast library were tested in eight-point concentration-response experiments. Cell culture and cytotoxicity assays were conducted at Thermo Fisher Scientific's Custom Services facility (Madison, WI). A single lot of human HepaRG cells (Thermo Fisher Scientific, Frederick, MD) was used for the cell culture experiments. 96-well format collagen type I coated plates of human HepaRG cells were prepared using established methods. Briefly, cryopreserved HepaRG cells were thawed, plated at a density of approximately 100,000 cells/well in HepaRG Thaw, Plate, and General Purpose media (HPRG770, Thermo Fisher Scientific), and incubated for 48 hours. 0.5% DMSO was selected as vehicle control to balance the requisite need of DMSO in HepaRG cultures to maintain differentiation (for example, baseline metabolism, proportions of hepatocytes vs. cholangiocytes), while enabling further hepatic receptor pathway activation (for example, PXR and CAR) in response to chemical exposure. 48 hours after plating, the culture medium was replaced with HepaRG Serum-Free Incudtion Media. Cells were exposed to each test chemical in duplicate and maintained in CO2 incubators for another 48 hours. Chemical plates were thawed to room temperature and 200x concentrations of treatment groups were prepared. 8-point conentration-reponse curves were made with the highest exposure at 100 uM, followed by half-log dilutions, all in 0.5% DMSO. Each test plate contained variouse controls, induction positive controls (1mM phenobarbital), cytotoxicity positive controls ([…] aflatoxin B1), vehicle controls (0.5% DMSO), and total lysis controls (0.5% DMSO). Cell morphology images were taken using an Essen IncuCyte FLR automated microscope, with six 96-well plates imaged in about 24 minutes. Images were captured and exported and JPEG files. Spent culture media was transfered to black-well plates for the LDH assay, and remaining media was sorted at -80 C for later use. Cells were treated with RLT buffer and frozen until shipped for gene expression analysis. Total RNA was isolated from the cell suspension in 75 uL of Buffer RLT (Qiagen, Germantown, MD 20874) by Quintiles/Expression Analysis (Durham, NC) using a custom isolation procedure. Total RNA from each plate well was transferred to a preamplification plate. Fluidigm's 96.96 Dynamic ArrayTM (Fluidigm, Amsterdam, the Netherlands) technology was used for gene expression analyses by quantitative reverse transcription polymerase chain reaction (qRT-PCR, performed by Quintiles/Expression Analysis, Durham, NC)89. Standard TaqManTM Assays (Applied Biosystems/ThermoFisher Scientific, Foster City, CA) were used to assess the expression of 93 genes selected based on their selectivity and sensitivity to important hepatic receptors known to be modulated by environmental chemicals; importance in human hepatocyte functionality; and hepatotoxicity. […]
SMILES,outcome,AC50
O=[N+]([O-])C(Br)(CO)CO,inactive,–
Nc1ccc(Cl)cc1N,inactive,–
O=C(O)C1C2CCC(O2)C1C(=O)O (stereo not given),–,13.9 µM (active)
N#CC(Br)Br,inactive,–
COc1cc(C=O)cc2c1[C@H](COC(N)=O)[C@]1(OC(C)=O)ON2C[C@H]2[C@@H]1N2C(C)=O,inactive,–
Oc1ccc2ccc3cccc4ccc1c2c34,inactive,–
c1ccc(N=Nc2ccccc2)cc1,inactive,–
CN(C)[C@@H]1C(=O)C(C(N)=O)=C(O)[C@@]2(O)C(=O)C3=C(O)c4c(O)cccc4[C@@](C)(O)[C@H]3C[C@@H]12,inactive,–
COP(=S)(OC)SCN1C(=O)c2ccccc2C1=O,inactive,–
C=CCc1ccc2c(c1)OCO2,inactive,–
ClCCOCCCl,inactive,–
OCCCl,inactive,–
CCCCCCCCCCCCCN1CC(C)OC(C)C1 (stereo not given),inactive,–
ClC1=C(Cl)[C@]2(Cl)[C@H]3[C@H]([C@@H]4C=C[C@H]3C4)[C@@]1(Cl)C2(Cl)Cl,inactive,–
CC(C)(O)c1cnn2c(-c3ccc(F)c(-c4c(F)cccc4C#N)c3)cnc2n1,inactive,–
Nc1cc(Cl)cc(C(=O)O)c1Cl,inactive,–
Cc1ccc(N)cc1,inactive,–
CS(=O)(=O)NC(=O)c1cc(Oc2ccc(C(F)(F)F)cc2Cl)ccc1[N+](=O)[O-],inactive,–
O=C1CCCO1,inactive,–
O=P(OCCCl)(OCCCl)OCCCl,inactive,–

SMILES,outcome,AC50
OCCOCCO,inactive,–
[Cl-].[Cl-].[Hg+2],inactive,–
Cc1cccc(N)c1N,inactive,–
CCOC(=O)[C@]1(c2ccccc2)Oc2ccccc2[C@@H]1N,–,75.6 µM (active)
O=C(Oc1ccc(Br)cc1)N1CCN2CCC1CC2,inactive,–
CCCCCCCCOC(=O)c1ccc(C(=O)OCCCCCCCC)c(C(=O)OCCCCCCCC)c1,inactive,–
CO[C@@H]1[C@H](OC(=O)NC(=O)CCl)CC[C@]2(CO2)[C@H]1[C@@]1(C)O[C@@H]1CC=C(C)C,inactive,–
C1=Cc2cccc3cccc1c23,inactive,–
Clc1ccc(Cl)c(Cl)c1,inactive,–
CC(C)(C)OOC(C)(C)CCC(C)(C)OOC(C)(C)C,inactive,–
Clc1ccc(C(c2ccc(Cl)cc2)C(Cl)(Cl)Cl)cc1,inactive,–
CC(O)CCO (stereo not given),inactive,–
Brc1ccc(Oc2ccccc2)cc1,inactive,–
OCCCBr,inactive,–
O=C(Nc1ccccc1)c1ccccc1I,inactive,–
CCCSC(=O)N(CCC)CCC,inactive,–
[As]#[In],inactive,–
ClC1=C(Cl)C2(Cl)C3C(Cl)C=CC3C1(Cl)C2(Cl)Cl (stereo not given),inactive,–
CCN(CC)CCO,inactive,–
CCN(CC)N=O,inactive,–

# From PubChem BioAssay (EPA / NIEHS)
